ALDH1A1 inh = blocks purified human ALDH1A1 activity; P00352; Purified ALDH1A1, NADH fluorescence, propionaldehyde substrate; Potency, µM (titrated, usually from 75.3 µM), inactives show top-dose activity, negative = inhibition, usual class: inhibitors; actives 7.3% (n = 220,000); AID 1030;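 further: potency means the concentration at half of the fitted maximal effect; plate controls were no enzyme wells and a reference inhibitor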
Target sequence (P00352 whole entry, looked up): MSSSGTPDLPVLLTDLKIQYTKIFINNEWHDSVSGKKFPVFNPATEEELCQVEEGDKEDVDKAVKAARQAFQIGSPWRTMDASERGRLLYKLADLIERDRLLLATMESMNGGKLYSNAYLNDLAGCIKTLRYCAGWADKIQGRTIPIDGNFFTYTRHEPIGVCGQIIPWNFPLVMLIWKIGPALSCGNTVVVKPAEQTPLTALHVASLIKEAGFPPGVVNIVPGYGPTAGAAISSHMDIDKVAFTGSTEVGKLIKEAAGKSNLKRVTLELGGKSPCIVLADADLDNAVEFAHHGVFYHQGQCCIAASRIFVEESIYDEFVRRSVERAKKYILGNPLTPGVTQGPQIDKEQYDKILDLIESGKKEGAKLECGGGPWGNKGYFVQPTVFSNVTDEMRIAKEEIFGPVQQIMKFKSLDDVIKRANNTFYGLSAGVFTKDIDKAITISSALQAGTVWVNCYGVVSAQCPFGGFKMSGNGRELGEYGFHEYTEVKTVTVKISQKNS
PNC inhibitor = perinucleolar compartment assembly inhibition; PC3M PTB-GFP, PNC prevalence imaging, 16 h; active compounds read low; activity change (PNC), negative = inhibition, % at 10 µM; actives 3.1% (n = 140,000); AID 2417;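 active means readout at or below -70, meaning at least 70% loss of cells showing the perinucleolar compartment, a nuclear body marking cancer cells; inconclusive means readout between -30 and a set limit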;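 further: plate controls were DMSO wells for no effect and camptothecin positive control wells for full effect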
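PC3M cells stably expressing PTB-GFP, 750–1000 cells/well, treated 16 h at 37 °C with compound (23 nl of library stock), in duplicate. After paraformaldehyde fixation and Hoechst stain, imaged at 20x; PNC prevalence scored by image analysis.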
HPGD block = inhibitors of human 15-hydroxyprostaglandin dehydrogenase (HPGD); P15428; purified HPGD, NADH fluorescence kinetic, PGE2 substrate; actives 4.3% (n = 150,000); Potency, µM, for inactives: at the highest dose activity change, negative = inhibition, most hits filed as inhibitors; AID 894; further: potency means the concentration at half of the fitted maximal effect
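20 nM HPGD preincubated 15 min at room temperature with compound in 50 mM Tris-HCl pH 8, 0.01% Tween 20. Started with 1 mM NAD+ and 30 uM prostaglandin E2; NADH fluorescence (360/450 nm) read 5 times over 30-s intervals, last minus first.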
Active calls of the source: *; ? = inconclusive; . = no result shown; [ ] = dose if it differs, or a comment. A selection: hits, their analogues and other compounds. The true share with any hit is near 11%. Unless noted, the call rests on the fitted dose curve; in most records, active means well fitted inhibition curve with a large enough effect (not every such curve was filed as active); inconclusive means small, poorly fitted or top-dose-only effect, or another doubt; inactive means no such curve, though single readings can be large or run the other way. Unless noted, on the % scale 0 is the no-effect control and ±100 the full control effect.

SMILES | ALDH1A1 inh | PNC inhibitor | HPGD block
NC(=O)c1ccsc1NC(=O)Cc1ccc([N+](=O)[O-])cc1 | -2% | . | .
O=C(N/N=C/c1c[nH]c2ccccc12)c1sc2ccccc2c1Cl | ? | ? | -11%
O=C(CSc1nnc(SCc2ccccc2)s1)NNC(=S)Nc1ccccc1 | 3.2µM* | ? | 10µM*
COc1ccc(C)cc1NC(=O)COC(=O)c1ccc([N+](=O)[O-])o1 | 0% | . | .
Oc1csc(Cc2nc(-c3ccccc3F)cs2)n1 | 18µM* | . | .
O=C(NCC(O)COc1ccc([N+](=O)[O-])cc1)Nc1ccccc1 (centres undefined) | 20µM* | . | .
O=C(NCc1cn2ccsc2n1)c1c(F)cccc1Cl | 1% | 29 | 8.9µM*
COC(=O)c1ccc(-c2ccco2)n1Cc1ccccc1Cl | ? | -4 | ?
O=C(NCc1ccco1)C1CCCN(S(=O)(=O)c2cccc3cccnc23)C1 (centres undefined) | 25µM* | 30 | -9%
CN(C)Cc1cc(CCNC(=O)c2ccc(Cl)cc2)ccc1O | 4% | 27 | -11%
CCOC(=O)CSc1nnc(-c2ccoc2C)n1-c1ccc(OCC)cc1 | -10% | 7 | .
C=CCNC(=O)CSc1cc([N+](=O)[O-])cc(S(=O)(=O)Cc2ccccc2)c1 | 4.5µM* | 14 | ?
CCC(=O)Nc1cccc(C(=O)OCc2cccc([N+](=O)[O-])c2)c1 | 5% | . | .
Clc1ccc(CON/C=N/c2ncnc3sccc23)c(Cl)c1 | -1% | 23 | -12%
CCN(CC)c1ccc(NC(=O)Nc2ccc(C(C)=O)cc2)cc1 | -13% | 42 | -5%
CC(C(=O)Nc1ccccc1)N1C(=O)c2ccccc2C1=O (centres undefined) | 3% | . | .
Cc1c(C(=O)NN)nc2ccccn12 | 4.5µM* | -11 | -12%
O=C1C2C3C=CC(C2C(=O)N1CCCO)C1C2C(=O)N(CCCO)C(=O)C2C31 (centres undefined) | 4.5µM* | 17 | -12%
CC(C)(C)S(=O)c1cccs1 (centres undefined) | -3% | 22 | -6%
CS(=O)(=O)N1CCCC(C(=O)NCCc2ccc(Cl)cc2)C1 (centres undefined) | -2% | -13 | -9%
O=C(CN1CCN(c2ncc(C(F)(F)F)cc2Cl)CC1)NC(=O)NCc1ccccc1 | -3% | -13 | 4%
COC(=O)CS | 4% | . | -6%
COc1ccc(S(N)(=O)=O)cc1C(=O)NCC1(N2CCCCC2)CCCCC1 | -7% | 27 | -4%
O=C(Cc1ccc(Cl)cc1Cl)Nc1cccc(S(=O)(=O)Nc2ccccc2F)c1 | 3.5µM* | 28 | 3.5µM*
CCOC(=O)c1ccc(/C=C2/C=C(c3ccccc3)N(c3ccc(Cl)c(C(=O)O)c3)C2=O)cc1 | 11µM* | 26 | -23%
SMILES | ALDH1A1 inh | PNC inhibitor | HPGD block
COC(=O)[C@H](Cc1c[nH]c2ccccc12)NC(=O)Nc1ccccc1OC | -4% | . | .
C=C(C)C1Cc2nc(N)nc(C)c2C1 (centres undefined) | ? | -7 | ?
COc1ccc(C(CNC(=O)Cc2ccccc2F)N2CCCCC2)cc1 (centres undefined) | -7% | . | .
O=C(CCSCCC(=O)NCC1CCCO1)NCC1CCCO1 (centres undefined) | -7% | ? | -4%
C/C(=N\NC(=O)c1ccccc1O)c1c(O)cc(C)oc1=O | ? | 19 | ?
Cc1nc2ccccn2c1C(=O)NNS(=O)(=O)c1ccc(Cl)cc1 | 8.9µM* | . | .
Cc1ccccc1C(=O)Nc1ccc(-c2nc3ccc(C(=O)c4ccccc4)cc3[nH]2)cc1 | ? | -6 | ?
O=C(CSc1nnc(CNc2ccc(F)cc2)n1Cc1ccccc1)N1CCOCC1 | 1% | 41 | -6%
Cc1ccc(NC(=S)Nc2ccc(C(C)C)cc2)cc1S(=O)(=O)N1CCCCCC1 | 18µM* | -15 | ?
O=C(COc1cccc2c1CCN(Cc1ccccc1)C2=O)NCc1ccco1 | 20µM* | ? | -17%
CCN(CC)c1ccc(/C=N/NC(=O)Cc2cccs2)cc1 | ? | 20 | ?
O=C(c1cnn2c(C(F)F)cc(-c3ccccc3)nc12)N1CCCc2ccccc21 | 20µM* | ? | 3%
CCN(CC)S(=O)(=O)c1ccc(Oc2cccc(C(C)=O)c2)nc1 | 14µM* | -21 | -14%
Cc1cc2c(nc1C)CCCN2C[C@@H](C)O/N=C1/[C@H]2CCn3c(=O)n(-c4ccccc4)c(=O)n3[C@H]2[C@H](O)[C@@H]2O[C@H]12 | ? | 39 | ?
COCCn1c(-c2ccccc2)cnc1SCC(=O)Nc1cccc2ccccc12 | ? | 11 | -24%

Source: PubChem (National Center for Advancing Translational Sciences (NCATS))
